The values below come from PubChem BioAssay AID463193 (University of Pittsburgh Molecular Library Screening Center, 2010).

Structures are written as SMILES. Out of some 190,000 compounds screened, about 1,900 (1%) were called active. This is one part of a sample in which actives are shown more often than they occur.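 The calls were made as follows: active = percentage of spot-positive cells more than 3 SD above its plate mean, without a fluorescence outlier flag or 80% toxicity; inconclusive = no clear call, values can overlap the other calls; inactive = the rest.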

The nature of the test: GFP-LC3 puncta formation changes – imaging, high-content, MEF GFP-LC3, primary screen (AID 463193).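 As to % cells with GFP-LC3 spots: spot-positive cell cutoff set from DMSO-treated cells.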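 As to toxicity: cell loss after 18 h compound exposure.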 The note with it: autophagy, at 10 µM; % cells with GFP-LC3 spots: stronger effect = higher value; toxicity: measured here: cell loss, nuclei count.
On to `CC(C)(C)NC(=O)CN(C(=O)c1ccc(Cl)nc1)c1cccc2ccccc12`, for which the % cells with GFP-LC3 spots is 0.133% (inactive) and the toxicity turned out to be -8.05%.
As to `COc1ccc(C)c(Cn2c(-c3nonc3N)nc3ccccc32)c1`, the % cells with GFP-LC3 spots was 25% (active) and the toxicity stood at 49.2%.
Regarding `COc1ccc(CN(C)Cc2nc3cc(OC)c(OC)cc3c(=O)[nH]2)c(OC)c1`, the % cells with GFP-LC3 spots was 25% (inactive) and the toxicity was -8.88%.
Consider `CN(C)/N=C/c1cc(Cl)cc([N+](=O)[O-])c1O`, for which the % cells with GFP-LC3 spots is 9.47% (inactive) and the toxicity amounted to -11.7%.
Regarding `Nc1nc(NC(=O)/C=C/c2ccccc2)nn1-c1ccccc1`, the % cells with GFP-LC3 spots is 7.01% (inactive) and the toxicity worked out at 2.03%.
In the case of `CCCCS(=O)c1snnc1C` (stereo unspecified), the % cells with GFP-LC3 spots is 3.68% (inactive) and the toxicity was 1.95%.
Take `CC(C)OC(=O)C(C#N)c1nc2ccccc2nc1N1CCN(Cc2ccccc2)CC1` (stereo unspecified): the % cells with GFP-LC3 spots is 41.3% (active) and the toxicity is 2.68%.
For `NC(=S)N/N=C/c1ccc([N+](=O)[O-])cc1` the same measures were 8.24% (inactive) and 23.5%.
For `Cc1nn(C)c(Oc2ccccc2)c1[N+](=O)[O-]`, in that order: 2.75% (inactive) and -3.54%.
For `CCCCN1C(=O)/C(=C2/C=CC=CN2C)SC1=S`, the % cells with GFP-LC3 spots was 2.78% (inactive) and the toxicity is -16.3%.
For `CC[C@H]1OC(=O)[C@H](C)[C@@H](O[C@H]2C[C@@](C)(OC)[C@@H](O)[C@H](C)O2)[C@H](C)[C@@H](O[C@@H]2O[C@H](C)C[C@H](N(C)C)[C@H]2O)[C@](C)(O)C[C@@H](C)[C@@H]2N[C@@H](COCCOC)O[C@H]([C@H]2C)[C@]1(C)O`, in that order: 10.6% (inactive) and 20.5%.
Regarding `Cc1ccc(/C([O-])=C(/C(=S)NCc2ccco2)[n+]2ccccc2)cc1[N+](=O)[O-]`, the % cells with GFP-LC3 spots is 1.01% (inactive) and the toxicity is 4.63%.
Take `Clc1ccc(CN2CCN(/N=C/c3cccnc3)CC2)cc1`: the % cells with GFP-LC3 spots was 0.128% (inactive) and the toxicity is -10.7%.
Turning to `COc1ccc(NC(=O)C(=O)NCC(=O)Nc2cccc(C(F)(F)F)c2)cc1`, the % cells with GFP-LC3 spots was 8.9% (active) and the toxicity is 11.1%.
For `COc1ccc(N2CCN(C(c3cc4ccc(C)cc4[nH]c3=O)c3nnnn3C3CCCC3)CC2)cc1` (stereo unspecified) the same measures were 5.85% (inactive) and -3.74%.
`CC1=NN(C(=O)CCc2ccccc2O)C(O)(C(F)(F)F)C1` (stereo unspecified): the % cells with GFP-LC3 spots was 3.31% (inactive) and the toxicity is -3.6%.
For `CC(NC(=O)Nc1ccccc1)C(c1cccs1)N1CCN(c2ccccc2)CC1` (stereo unspecified), in that order: 10.1% (inactive) and -0.847%.
For `Cc1ccccc1OCC(=O)Nc1nc(C)c(C(=O)N(C)C)s1`, in that order: 28.3% (inactive) and -9.79%.
Consider `Cc1ccccc1CN1C[C@@H]2C[C@@H](c3ccc4nsnc4c3)N3CCC[C@@]23C1=O`, for which the % cells with GFP-LC3 spots is 34.4% (active) and the toxicity is 24.5%.
In the case of `O=C(CCN1C(=O)C2C3C=CC(C3)C2C1=O)Oc1ccc2ccccc2c1` (stereo unspecified), the % cells with GFP-LC3 spots is 11.3% (inactive) and the toxicity is 19.4%.
`CC1(C)CC(=O)c2ccc(O)cc2O1`: the % cells with GFP-LC3 spots was 1.01% (inactive) and the toxicity was 7.65%.
For `Cc1cccc(N=C2NC(=O)/C(=C/c3cn(C)c4ccccc34)S2)c1`, the % cells with GFP-LC3 spots is 2.55% (inactive) and the toxicity was 4.32%.
For `Cc1cnc(C(=O)OCC(=O)NCCCc2ccccc2)cn1`, in that order: 19.9% (inactive) and 14.4%.
